The text below walks through data of PubChem BioAssay (NCI).

Compounds without any hit were thinned out: in the full panel of roughly 83,000, 20% have a hit.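 In brief: 96-well plates, 48 h treatment, single concentration, percent growth endpoint.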 A number with no mark means an inactive call. Calls of active or inactive are those of the source. Rule for the calls: active = growth percent below 10; inactive = the rest.

Among the test systems are NCI-H23 lung; NCI-H226 lung; HOP-62 NSCLC; NCI-H460 lung; HOP-92 NSCLC; NCI-H522 lung; A549/ATCC NSCLC; 786-0 renal; COLO 205 colon.
Holding throughout (assay): NCI-60 one-dose screen, 48 h (100 = growth as untreated, 0 = no growth, -100 = all killed)
What all share (conditions): 10 µM

For the compound `O=C(CCCSc1nc(-c2ccc(Cl)cc2)cc(-c2ccc(Cl)cc2)n1)NO`, the growth with NCI-H23 lung is 13.2%; in the test with NCI-H226 lung, 2.42% (active); with HOP-62 NSCLC, 15.4%; with NCI-H460 lung, 0.534% (active); in the test on HOP-92 NSCLC, 28%; in the test on NCI-H522 lung, 6% (active). The values for the growth with A549/ATCC NSCLC, in the test with 786-0 renal and in the test on COLO 205 colon were 10.2%, 6.25% (active) and 9.44% (active), respectively.

With `Cc1ccc(C2NC(=S)N3C(c4ccc(C)cc4)NC(=S)N23)cc1` (stereo not given), the growth was 38.9% in the test with NCI-H23 lung; 63.1% with NCI-H226 lung; -45.6% (active) with HOP-62 NSCLC; 9.7% (active) in the test on NCI-H460 lung; -3.05% (active) in the test on HOP-92 NSCLC; -39.2% (active) in the test on NCI-H522 lung. Also, the results for the growth with A549/ATCC NSCLC and in the test with COLO 205 colon were 32% and 44%, respectively.

On to `O=C(Nc1ccc(OCc2nnc(-c3ccc(Cl)cc3)o2)c(F)c1)Nc1ccc(Cl)c(C(F)(F)F)c1`, for which the growth with NCI-H23 lung was -5.04% (active); with NCI-H226 lung, -4.39% (active); in the test on HOP-62 NSCLC it was 16.6%; in the test with NCI-H460 lung it was 2.73% (active); with HOP-92 NSCLC it was -19.3% (active); in the test with NCI-H522 lung, -33.8% (active). Besides, the growth with A549/ATCC NSCLC is 12.8%; in the test with 786-0 renal it was 10.1%; in the test on COLO 205 colon it was -76.9% (active).

For the compound `CS(=O)(=O)c1nccc(-c2c(-c3cccc(O)c3)nc3sccn23)n1`, the growth is 109% in the test with NCI-H23 lung; 95.4% in the test with NCI-H226 lung; 95.9% in the test on HOP-62 NSCLC; 97.4% in the test on NCI-H460 lung; 29.8% in the test on HOP-92 NSCLC; -2.17% (active) with NCI-H522 lung. For the same compound, the values for the growth in the test on A549/ATCC NSCLC, in the test with 786-0 renal and with COLO 205 colon were 97.5%, 77.2% and 114%, respectively.

On to `CN1CCN(CC(=O)Nc2cccc(-n3cc(-c4ccncc4)c(-c4ccc(Cl)c(O)c4)n3)c2)CC1`, for which the growth with NCI-H23 lung is 50.4%; in the test on NCI-H226 lung, 74.3%; with HOP-62 NSCLC, 58.6%; in the test with NCI-H460 lung, 13.3%; in the test with HOP-92 NSCLC, 15.4%; in the test on NCI-H522 lung, 18.1%. Moreover, the growth with A549/ATCC NSCLC is 29.3%; in the test on 786-0 renal it was 33.6%; in the test on COLO 205 colon it was 13.5%.

With `N#Cc1c(-c2ccc(Cl)cc2)csc1NC(=O)Nc1ccc(Cl)c(C(F)(F)F)c1`, the growth with NCI-H23 lung is 15.8%; in the test with NCI-H226 lung it was 8.81% (active); with HOP-62 NSCLC, 14.5%; in the test on NCI-H460 lung it was 2.11% (active); in the test on HOP-92 NSCLC, -9.88% (active); with NCI-H522 lung it was -12.8% (active). Besides, the growth in the test with A549/ATCC NSCLC is 18.3%; in the test on 786-0 renal, 35.9%; in the test with COLO 205 colon, -30.4% (active).

As to `S=C(NCc1ccccc1)NCc1ccccc1`, the growth is 95% in the test on NCI-H23 lung; 97.8% in the test on NCI-H226 lung; 94.2% with HOP-62 NSCLC; 103% in the test on NCI-H460 lung; 99.3% in the test on HOP-92 NSCLC; 82.4% in the test on NCI-H522 lung. Moreover, the growth with A549/ATCC NSCLC is 86.1%; in the test on 786-0 renal, 96.6%; in the test with COLO 205 colon it was 107%.

On to `CC(=O)N[C@H](C(=O)N[C@@H](CCCNC(=N)N)C(=O)N[C@@H](CCCCN)C(=O)N[C@@H](CCCNC(=N)N)C(=O)NC(C(=O)N[C@@H](CC(C)C)C(=O)N[C@@H](CCCNC(=N)N)C(=O)N[C@@]1(C)CCC/C=C\CCC[C@@](C)(C(=O)N[C@@H](CCCNC(=N)N)C(=O)N[C@@H](CCC(=O)O)C(=O)N[C@@H](CC(C)C)C(=O)N[C@H](C(=O)N[C@@H](CCC(=O)O)C(N)=O)C(C)C)NC(=O)[C@H](CCC(N)=O)NC(=O)[C@H](CC(C)C)NC(=O)[C@H](CC(C)C)NC1=O)[C@@H](C)O)C(C)C` (stereo not given in full), for which the growth was -34.6% (active) with NCI-H23 lung; 7.17% (active) in the test with NCI-H226 lung; -43.1% (active) in the test with HOP-62 NSCLC; -63.6% (active) with NCI-H460 lung; -76% (active) with HOP-92 NSCLC; 36.5% in the test on NCI-H522 lung. For the same compound, the growth with A549/ATCC NSCLC is 27.8%; in the test with 786-0 renal it was -85.6% (active); in the test on COLO 205 colon, -53% (active).

Take `Nc1nccc(OCCO)n1`: the growth with NCI-H23 lung is 99.8%; with NCI-H226 lung, 96.1%; with HOP-62 NSCLC, 94%; in the test with NCI-H460 lung, 108%; in the test with HOP-92 NSCLC it was 113%; with NCI-H522 lung it was 90.7%. Also, the results for the growth with A549/ATCC NSCLC, in the test on 786-0 renal and in the test with COLO 205 colon were 97.4%, 102% and 110%, respectively.

In the case of `COC(=O)C1(O)NC(=C(C#N)C#N)C(C#N)=C1C(=O)c1ccc(OC)c(OC)c1` (stereo not given), the growth is 103% with NCI-H23 lung; 93.6% in the test with NCI-H226 lung; 96.1% in the test with HOP-62 NSCLC; 100% in the test with NCI-H460 lung; 90.3% with HOP-92 NSCLC; 90.3% in the test on NCI-H522 lung. The growth with A549/ATCC NSCLC is 91.9%; in the test on 786-0 renal, 101%; in the test with COLO 205 colon, 120%.

Take `CC(C)(C)OC(=O)CN1CCc2c(sc3ncnc(N/N=C/c4cccc5ccccc45)c23)C1`: the growth was 40.6% in the test on NCI-H23 lung; 53.1% in the test on NCI-H226 lung; 45.5% in the test with HOP-62 NSCLC; 20.9% with NCI-H460 lung; 54.9% with HOP-92 NSCLC; 32.8% in the test with NCI-H522 lung. For the same compound, the growth in the test with A549/ATCC NSCLC is 43.7%; with 786-0 renal it was 44.1%; with COLO 205 colon, 18.4%.

Regarding `Cc1c(Cl)cccc1NC(=O)CN1CCOCC1`, the growth was 95.9% in the test on NCI-H23 lung; 106% with NCI-H226 lung; 93% in the test on HOP-62 NSCLC; 100% with NCI-H460 lung; 118% in the test on HOP-92 NSCLC; 75.1% with NCI-H522 lung. Moreover, the growth with A549/ATCC NSCLC was 106%; in the test with 786-0 renal it was 99.7%; in the test on COLO 205 colon, 108%.

With `CC(C)c1cc(N=O)cc(C(C)C)c1O`, the growth in the test with NCI-H23 lung is 95.2%; in the test with NCI-H226 lung, 102%; with HOP-62 NSCLC it was 101%; in the test on NCI-H460 lung, 103%; with HOP-92 NSCLC, 108%; with NCI-H522 lung it was 97.7%. Besides, the growth with A549/ATCC NSCLC is 97%; in the test on 786-0 renal, 104%; in the test on COLO 205 colon, 112%.

Take `Cc1c(Cl)cccc1NC(=O)CCCl`: the growth with NCI-H23 lung is 105%; in the test on NCI-H226 lung it was 95.3%; in the test on HOP-62 NSCLC, 86.9%; with NCI-H460 lung, 102%; with HOP-92 NSCLC, 103%; in the test on NCI-H522 lung, 91%. For the same compound, the results for the growth with A549/ATCC NSCLC, in the test with 786-0 renal and in the test on COLO 205 colon were 92.8%, 103% and 107%, respectively.
